The source made the active and inactive calls. Rule for the calls: active = hit-call score of the fitted dose curve at least 0.9, where 1 is the maximum; inactive = score below 0.9.
Tests used:
[1] = biological target: CCAAT/enhancer-binding protein beta (Homo sapiens) (UniProt P17676); test: ATG_C_EBP_CIS: Attagene CIS-FACTORIAL HepG2 Assay for human CCAAT/Enhancer Binding Protein (C/EBP) beta (AID 2282927); settings: HepG2 Attagene cis-factorial transcription factor reporter; actives raise or lower the signal
Sequence of CCAAT/enhancer-binding protein beta (Homo sapiens) (P17676 whole entry, looked up): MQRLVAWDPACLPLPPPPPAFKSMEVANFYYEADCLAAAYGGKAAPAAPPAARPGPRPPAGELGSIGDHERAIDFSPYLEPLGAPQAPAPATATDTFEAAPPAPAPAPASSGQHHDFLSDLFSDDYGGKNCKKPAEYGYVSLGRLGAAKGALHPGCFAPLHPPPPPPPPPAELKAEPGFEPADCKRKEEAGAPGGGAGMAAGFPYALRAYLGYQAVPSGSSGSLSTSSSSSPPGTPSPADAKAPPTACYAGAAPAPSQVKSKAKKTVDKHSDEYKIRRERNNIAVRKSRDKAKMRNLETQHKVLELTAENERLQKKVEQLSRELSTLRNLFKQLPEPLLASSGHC
Summary of the method: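 Following a 24 h incubation with test chemical, transfected HepG2 cells yielded RNA whose reporter transcripts were quantified by RT-PCR and fluorescent capillary electrophoresis, with DMSO serving as baseline for bidirectional fitting.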

[2] = ATG_CMV_CIS: Attagene CIS-FACTORIAL HepG2 Assay for human CMV (Internal Marker) (AID 2282928); settings: HepG2 CMV promoter reporter, transcription factor profiling; actives raise or lower the signal;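 note: endpoint acts as a background internal control marker rather than a target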
Summary of the method: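 CMV internal-marker background readout in transiently transfected HepG2 cells bearing cis-regulated reporter units. Reporter mRNA is measured 24 h after dosing by RT-PCR and capillary electrophoresis, with bidirectional fitting against DMSO.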

[3] = biological target: Aryl hydrocarbon receptor (Homo sapiens) (UniProt P35869); test: ATG_Ahr_CIS: Attagene CIS-FACTORIAL HepG2 Assay for human Aryl Hydrocarbon Receptor (Ahr) (AID 2282930); settings: HepG2 AhR cis-factorial reporter transcription; actives raise or lower the signal
Sequence of Aryl hydrocarbon receptor (Homo sapiens) (P35869 whole entry, looked up): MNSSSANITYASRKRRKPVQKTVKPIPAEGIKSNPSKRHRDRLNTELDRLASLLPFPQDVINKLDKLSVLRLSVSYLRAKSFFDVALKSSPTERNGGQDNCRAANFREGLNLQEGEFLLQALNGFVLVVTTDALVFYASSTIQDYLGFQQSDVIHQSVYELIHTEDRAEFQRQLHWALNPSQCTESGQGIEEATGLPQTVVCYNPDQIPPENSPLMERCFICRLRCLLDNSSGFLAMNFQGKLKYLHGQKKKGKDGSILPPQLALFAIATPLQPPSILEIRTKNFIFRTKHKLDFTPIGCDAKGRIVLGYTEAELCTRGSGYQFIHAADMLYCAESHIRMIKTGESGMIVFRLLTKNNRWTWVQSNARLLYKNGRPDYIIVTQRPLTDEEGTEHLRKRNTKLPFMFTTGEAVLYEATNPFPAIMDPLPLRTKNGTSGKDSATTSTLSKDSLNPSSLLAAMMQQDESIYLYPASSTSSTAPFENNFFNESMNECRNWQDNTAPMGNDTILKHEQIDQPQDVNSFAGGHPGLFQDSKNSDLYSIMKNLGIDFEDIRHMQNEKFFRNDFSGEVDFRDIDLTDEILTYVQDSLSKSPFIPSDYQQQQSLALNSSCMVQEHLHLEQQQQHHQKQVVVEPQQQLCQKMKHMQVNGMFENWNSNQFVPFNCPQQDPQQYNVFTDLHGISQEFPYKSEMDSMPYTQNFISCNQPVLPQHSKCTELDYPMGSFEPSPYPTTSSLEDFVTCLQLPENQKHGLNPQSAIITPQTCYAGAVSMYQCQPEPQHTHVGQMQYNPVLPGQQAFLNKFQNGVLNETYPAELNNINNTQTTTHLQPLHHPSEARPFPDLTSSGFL
Summary of the method: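 Values derive from bidirectional fitting against DMSO negative control. Underlying signal: cis-element reporter mRNA in transiently transfected HepG2, harvested 24 h post-dose and measured by RT-PCR plus capillary electrophoresis.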

[4] = ATG_AP_1_CIS: Attagene CIS-FACTORIAL HepG2 Assay for human Activator Protein 1 (AP-1) (AID 2282931); settings: HepG2 Attagene cis-factorial AP-1 reporter mRNA; actives raise or lower the signal
Summary of the method: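 Cis-regulated reporter units transiently expressed in HepG2 report endogenous transcription-factor activity. Signal: reporter mRNA at 24 h, via RT-PCR and fluorescent capillary electrophoresis. Endpoint derived by bidirectional fitting, DMSO as negative control.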

[5] = ATG_AP_2_CIS: Attagene CIS-FACTORIAL HepG2 Assay for human Activator Protein 2 (AP-2) (AID 2282932); settings: HepG2 AP-2 cis-reporter, Attagene transcription factor profiling; actives raise or lower the signal
Summary of the method: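 HepG2 cells were transiently transfected with multiple cis-promoter reporter transcription units and dosed for 24 h. Reporter mRNA was measured by RT-PCR with capillary electrophoresis fluorescence; bidirectional fits relative to DMSO baseline.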

[6] = biological target: Transcription factor E2F1 (Homo sapiens) (UniProt Q01094); test: ATG_E2F_CIS: Attagene CIS-FACTORIAL HepG2 Assay for human E2F Transcription Factor 1 (AID 2282935); settings: HepG2 Attagene cis-reporter, E2F reporter RNA transcripts; actives raise or lower the signal
Sequence of Transcription factor E2F1 (Homo sapiens) (Q01094 whole entry, looked up): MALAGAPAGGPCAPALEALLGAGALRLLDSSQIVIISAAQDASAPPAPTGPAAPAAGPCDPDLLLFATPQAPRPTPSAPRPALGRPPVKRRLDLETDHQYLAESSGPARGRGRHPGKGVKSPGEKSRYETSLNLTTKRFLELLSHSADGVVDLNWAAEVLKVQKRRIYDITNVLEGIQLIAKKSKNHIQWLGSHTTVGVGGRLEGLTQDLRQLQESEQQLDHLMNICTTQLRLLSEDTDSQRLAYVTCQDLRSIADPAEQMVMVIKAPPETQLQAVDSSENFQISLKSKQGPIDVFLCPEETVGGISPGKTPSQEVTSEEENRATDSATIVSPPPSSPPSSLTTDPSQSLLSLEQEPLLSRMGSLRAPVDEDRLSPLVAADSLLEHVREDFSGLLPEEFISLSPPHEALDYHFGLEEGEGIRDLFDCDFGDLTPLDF
Summary of the method: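 HepG2 cells transiently transfected with multiplexed cis-element reporter units, dosed for 24 h. Reporter mRNA measured by RT-PCR, 6-FAM primer-extension labeling, HpaI digestion and capillary electrophoresis; bidirectional fit versus DMSO baseline.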

[7] = ATG_E_Box_CIS: Attagene CIS-FACTORIAL HepG2 Assay for human Enhancer Box (E-box) (AID 2282936); settings: HepG2 E-box cis-reporter transcription, actives raise or lower the signal
Summary of the method: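 HepG2 cells transiently transfected with multiplexed cis-element reporter units sensing endogenous transcription factor activity; 24 h compound exposure. Reporter mRNA measured by RT-PCR, 6-FAM primer extension, HpaI digestion and capillary electrophoresis; bidirectional fit versus DMSO.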

[8] = ATG_M_61_CIS: Attagene CIS-FACTORIAL HepG2 Assay for M61 Transcription Factor (Internal Marker) (AID 2282937); settings: HepG2 Attagene CIS-FACTORIAL M61 internal marker reporter; actives raise or lower the signal
Summary of the method: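 Background-control endpoint: HepG2 cells with cis-regulated reporter constructs, 24 h exposure, reporter mRNA detected via fluorescent primer extension and capillary electrophoresis; values from bidirectional fitting with DMSO baseline.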

[9] = ATG_EGR_CIS: Attagene CIS-FACTORIAL HepG2 Assay for human Early Growth Response 1 (EGR1) (AID 2282938); settings: HepG2 Attagene CIS-FACTORIAL EGR reporter mRNA; actives raise or lower the signal
Summary of the method: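 Endpoint derived by bidirectional fitting versus DMSO vehicle. Method: cis-promoter reporter units transfected into HepG2, 24 h dosing, RNA isolation, RT-PCR with 6-FAM primer extension and HpaI digestion, then capillary electrophoresis fluorescence detection.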

[10] = ATG_M_19_CIS: Attagene CIS-FACTORIAL HepG2 Assay for M19 Transcription Factor (Internal Marker) (AID 2282939); settings: HepG2 Attagene CIS-FACTORIAL M19 internal marker reporter; actives raise or lower the signal
Summary of the method: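 HepG2 cells transiently transfected with cis-regulated multiple reporter transcription units were dosed for 24 h; reporter mRNA was quantified by RT-PCR, 6-FAM primer-extension labelling, HpaI digestion and capillary electrophoresis, with bidirectional fitting against DMSO baseline.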

[11] = ATG_Ets_CIS: Attagene CIS-FACTORIAL HepG2 Assay for human Erythroblast Transformation Specific (ETS) (AID 2282941); settings: HepG2 ETS cis-reporter transcription, actives raise or lower the signal
Summary of the method: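 HepG2 cells transfected with multiple cis-regulated reporter units measuring endogenous ETS-driven transcription, 24 h after dosing. Reporter mRNA quantified by RT-PCR with capillary electrophoresis; bidirectional fit relative to DMSO.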

[12] = biological target: Hepatocyte nuclear factor 3-beta (Homo sapiens) (UniProt Q9Y261); test: ATG_FoxA2_CIS: Attagene CIS-FACTORIAL HepG2 Assay for human Forkhead box A2 (FOXA2) (AID 2282942); settings: HepG2 cis-reporter transcription factor activity, 24 h; actives raise or lower the signal
Sequence of Hepatocyte nuclear factor 3-beta (Homo sapiens) (Q9Y261 whole entry, looked up): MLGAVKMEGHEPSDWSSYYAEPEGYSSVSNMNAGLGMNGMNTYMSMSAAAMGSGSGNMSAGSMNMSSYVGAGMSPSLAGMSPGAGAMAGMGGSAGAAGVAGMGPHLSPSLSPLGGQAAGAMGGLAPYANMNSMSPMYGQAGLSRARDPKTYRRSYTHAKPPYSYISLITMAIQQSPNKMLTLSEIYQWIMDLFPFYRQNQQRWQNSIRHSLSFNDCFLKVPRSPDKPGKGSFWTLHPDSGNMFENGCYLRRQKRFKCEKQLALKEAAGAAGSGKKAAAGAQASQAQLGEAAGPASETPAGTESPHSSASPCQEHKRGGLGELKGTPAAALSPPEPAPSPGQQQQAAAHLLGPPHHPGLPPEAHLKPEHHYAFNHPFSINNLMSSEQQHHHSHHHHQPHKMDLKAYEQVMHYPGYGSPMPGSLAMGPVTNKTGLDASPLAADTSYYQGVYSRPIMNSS
Summary of the method: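 Measured: reporter mRNA induction or loss in HepG2 transiently carrying multiple cis-regulated reporter units, 24 h after dosing. Quantified by RT-PCR plus capillary electrophoresis, normalised to DMSO.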

[13] = ATG_GATA_CIS: Attagene CIS-FACTORIAL HepG2 Assay for human GATA Binding Protein (AID 2282944); settings: HepG2 GATA cis-element reporter, Attagene multiplex mRNA; actives raise or lower the signal
Summary of the method: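 HepG2 cells transiently transfected with multiplexed cis-element reporter units reflecting endogenous transcription factor activity; reporter mRNA measured after 24 h dosing by RT-PCR, 6-FAM labeling, HpaI digestion and capillary electrophoresis. Bidirectional fitting versus DMSO baseline.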

[14] = ATG_GLI_CIS: Attagene CIS-FACTORIAL HepG2 Assay for human Zinc Finger Protein GLI1 (AID 2282945); settings: HepG2, Attagene cis-factorial reporter mRNA, GLI element; actives raise or lower the signal
Summary of the method: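 HepG2 cells transiently transfected with cis-promoter multiplexed reporter units report endogenous transcription factor activity. After 24 h chemical exposure, reporter mRNA was quantified by RT-PCR, 6-FAM labelling, HpaI digestion and capillary electrophoresis, with bidirectional fitting against DMSO.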

[15] = ATG_DR4_LXR_CIS: Attagene CIS-FACTORIAL HepG2 Assay for human Liver X Receptor (LXR), DR4 submotif (AID 2282929); settings: HepG2 Attagene DR4 cis-reporter, mRNA transcription; actives raise or lower the signal
Summary of the method: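 DR4 cis-reporter in HepG2, 24 h exposure. Detection: RT-PCR, 6-FAM labelling, CE fragment analysis. Endpoint fitted bidirectionally, DMSO = baseline.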

[16] = ATG_BRE_CIS: Attagene CIS-FACTORIAL HepG2 Assay for human Bone Morphogenetic Protein (BMP) Response Element (BRE) (AID 2282933); settings: HepG2 BMP response element reporter, Attagene transcription factor profiling; actives raise or lower the signal
Summary of the method: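 HepG2 cells transiently transfected with multiplexed cis-element reporter units were dosed with chemical for 24 h. Reporter mRNA was measured by RT-PCR with fluorescent labelling, HpaI digestion and capillary electrophoresis; bidirectional fitting relative to DMSO.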

[17] = biological target: Retinoic acid receptor alpha (Homo sapiens) (UniProt P10276); test: ATG_DR5_RAR_CIS: Attagene CIS-FACTORIAL HepG2 Assay for human Retinoic Acid Receptor Alpha (RARE), DR5 submotif (AID 2282934); settings: HepG2 Attagene cis-factorial RARE DR5 reporter, mRNA; actives raise or lower the signal
Sequence of Retinoic acid receptor alpha (Homo sapiens) (P10276 whole entry, looked up): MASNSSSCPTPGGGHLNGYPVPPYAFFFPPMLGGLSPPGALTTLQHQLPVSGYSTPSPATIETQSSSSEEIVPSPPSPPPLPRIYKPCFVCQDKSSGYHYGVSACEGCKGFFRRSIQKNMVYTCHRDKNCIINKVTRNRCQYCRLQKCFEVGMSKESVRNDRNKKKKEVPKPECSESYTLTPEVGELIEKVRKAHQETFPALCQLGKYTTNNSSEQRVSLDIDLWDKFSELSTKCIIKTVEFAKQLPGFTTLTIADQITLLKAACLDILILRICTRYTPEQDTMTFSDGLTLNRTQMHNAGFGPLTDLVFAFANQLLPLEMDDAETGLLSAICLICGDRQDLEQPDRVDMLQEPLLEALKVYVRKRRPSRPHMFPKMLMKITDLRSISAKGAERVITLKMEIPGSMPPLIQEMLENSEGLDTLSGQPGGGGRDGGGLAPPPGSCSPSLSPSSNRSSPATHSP
Summary of the method: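 Endpoint fitted in both directions relative to DMSO as negative control. It reflects DR5 cis-element reporter mRNA induction in transiently transfected HepG2 cells, measured 24 h after dosing through RT-PCR and fluorescent capillary electrophoresis.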

[18] = ATG_FoxO_CIS: Attagene CIS-FACTORIAL HepG2 Assay for human Forkhead box O (FoxO) (AID 2282943); settings: HepG2 Attagene cis-reporter, FoxO element, mRNA; actives raise or lower the signal
Summary of the method: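 Values reflect reporter mRNA induction or loss in HepG2 cells 24 h post-dosing, fitted bidirectionally with DMSO as negative control and baseline. Detection used RT-PCR and fluorescence capillary electrophoresis.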

[19] = ATG_ERE_CIS: Attagene CIS-FACTORIAL HepG2 Assay for Estrogen Response Element (ERE) (AID 2282940); settings: HepG2 ERE cis-reporter, Attagene RNA transcript; actives raise or lower the signal
Summary of the method: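 HepG2 cells transiently transfected with cis-promoter-driven multiplexed reporter transcription units report endogenous TF activity. After 24 h compound exposure, reporter mRNA is quantified by RT-PCR with capillary electrophoresis fluorescence; bidirectional fitting versus DMSO baseline.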

Measured: AC50

S=C(S)NCCNC(=S)S
not listed: [15] | [16] | [17] | [18] | [19]
inactive: all other assays above

CC(CN1c2ccccc2Sc2ccccc21)N(C)C (stereo not drawn)
active: [15] 33.4 µM | [5] 40.6 µM | [6] 33.4 µM | [7] 55.5 µM | [9] 25.2 µM
not listed: [3] | [11] | [13] | [19]
inactive: all other assays above

CC1(C)CCC(C)(C)c2cc(C(=O)Nc3ccc(C(=O)O)cc3)ccc21
active: [15] 27.6 µM | [5] 66.6 µM | [9] 63 µM
not listed: [8] | [13] | [17] | [18]
inactive: all other assays above

C=C(C)C(=O)O
not listed: [8] | [17] | [19]
inactive: all other assays above

CCCCCCOC(=O)CC
not listed: [10] | [15] | [17]
inactive: all other assays above

O=P(c1ccccc1)(c1ccccc1)c1ccccc1
active: [15] 58.6 µM
not listed: [7] | [17]
inactive: all other assays above

CC(C)C(C)(C)C(C)(C)C(C)(C)S
not listed: [17] | [18] | [19]
inactive: all other assays above

CCCCCNCCCCC
not listed: [8] | [19]
inactive: all other assays above

N#Cc1nc(Cl)c(Cl)c(Cl)c1Cl
active: [1] 6.82 µM | [2] 7.02 µM | [15] 3.14 µM | [4] 6.02 µM | [5] 4.74 µM | [16] 5.89 µM | [7] 5.53 µM | [9] 4.56 µM | [11] 2.25 µM | [12] 6.82 µM | [18] 5.92 µM | [13] 3.71 µM | [14] 5.39 µM
inactive: [3] | [6] | [8] | [10]

CSc1nnc(C(C)(C)C)c(=O)[nH]1
not listed: [7] | [17]
inactive: all other assays above

CC(C)c1cccc(O)c1
not listed: [13] | [16] | [17] | [18] | [19]
inactive: all other assays above

COc1ccc(O)cc1
not listed: [7] | [8] | [17] | [19]
inactive: all other assays above

C=C(C)C(=O)O[C@H]1C[C@@H]2CC[C@@]1(C)C2(C)C
active: [2] 148 µM | [3] 137 µM | [4] 100 µM | [6] 100 µM | [7] 147 µM
not listed: [9] | [10] | [15] | [17] | [19]
inactive: all other assays above

C=CC[N+](C)(C)CC=C
not listed: [10] | [13] | [19]
inactive: all other assays above

c1ccc2c(c1)c1cccc3ccc4cccc2c4c31
not listed: [17]
inactive: all other assays above

CC(C)C[C@H]1C(=O)N2CCC[C@H]2[C@]2(O)O[C@](NC(=O)[C@@H]3C=C4c5cccc6[nH]c(Br)c(c56)C[C@H]4N(C)C3)(C(C)C)C(=O)N12
active: [15] 7.76 µM | [9] 1.65 µM
not listed: [13] | [16] | [19]
inactive: all other assays above

Reference: PubChem BioAssay (EPA / NIEHS)
